# Values joined by “and” are separate entries in the source; they are usually repeats but may differ in a detail not shown here. Equal entries are not always repeated. Screen size: about 5,500 compounds; about 2,000 (36%) were called active. Roughly 18% stayed inconclusive and do not appear here. No stated cut-off is given here; in the data, active means normalized growth mostly below about 0.91 (no sharp cut-off); inconclusive means no clear call, values can overlap the other calls; inactive means mostly above about 0.92. The list shows a part of the results.
# Assay: chemical genetic growth profiling, strain panel (AID 1159580);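 further: tested at 20 µM; growth read once vehicle control cultures reached saturation at 30 °C; 1 = growth at the plate median or of vehicle wells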
# Conditions: S. cerevisiae deletion strains, growth OD
compound,measurement,setting,value
C=C1C(=O)O[C@@H]2C3O[C@]3(C)CC/C=C(\C)CC[C@@H]12 (stereo partly specified),normalized growth,"locus YAL013W, strain DEP1, stronger effect = lower value",0.878 (active)
same,normalized growth,"locus YAL021C, strain ccr4, stronger effect = lower value",0.967 (inactive)
same,normalized growth,"locus YAL026C, strain drs2, stronger effect = lower value",0.914 (inactive)
same,normalized growth,"locus YAL030W, strain snc1, stronger effect = lower value",0.983 (inactive)
same,normalized growth,"locus YBL061C, strain skt5, stronger effect = lower value",1.01 (inactive)
same,normalized growth,"locus YBR009C, strain hhf1, stronger effect = lower value",0.977 (inactive)
same,normalized growth,"locus YBR021W, strain FUR4, stronger effect = lower value",1.06 (inactive)
same,normalized growth,"locus YBR023C, strain chs3, stronger effect = lower value",0.964 (inactive)
same,normalized growth,"locus YBR171W, strain sec66, stronger effect = lower value",0.975 (inactive)
same,normalized growth,"locus YBR229C, strain ROT2, stronger effect = lower value",0.941 (inactive)
same,normalized growth,"locus YBR231C, strain swc5, stronger effect = lower value",1.01 (inactive)
same,normalized growth,"locus YBR279W, strain paf1, stronger effect = lower value",0.948 (inactive)
same,normalized growth,"locus YCL011C, strain gbp2, stronger effect = lower value",0.978 (inactive)
same,normalized growth,"locus YCL016C, strain dcc1, stronger effect = lower value",0.946 (inactive)
same,normalized growth,"locus YCL029C, strain bik1, stronger effect = lower value",0.905 (active)
same,normalized growth,"locus YCL069W, strain vba3, stronger effect = lower value",1 (inactive)
same,normalized growth,"locus YCR088W, strain abp1, stronger effect = lower value",0.983 (inactive)
same,normalized growth,"locus YDL005C, strain med2, stronger effect = lower value",0.989 (inactive)
same,normalized growth,"locus YDL035C, strain GPR1, stronger effect = lower value",0.838 (active)
same,normalized growth,"locus YDL040C, strain nat1, stronger effect = lower value",0.993 (inactive)
same,normalized growth,"locus YDL074C, strain BRE1, stronger effect = lower value",0.671 (active)
same,normalized growth,"locus YDL101C, strain DUN1, stronger effect = lower value",0.87 (active)
same,normalized growth,"locus YDL134C, strain PPH21, stronger effect = lower value",0.903 (inactive)
same,normalized growth,"locus YDL185W, strain tfp1, stronger effect = lower value",0.913 (inactive)
same,normalized growth,"locus YDL192W, strain arf1, stronger effect = lower value",0.729 (active)
same,normalized growth,"locus YDR001C, strain nth1, stronger effect = lower value",0.997 (inactive)
same,normalized growth,"locus YDR069C, strain doa4, stronger effect = lower value",0.981 (inactive)
same,normalized growth,"locus YDR101C, strain arx1, stronger effect = lower value",0.864 (active)
same,normalized growth,"locus YDR137W, strain rgp1, stronger effect = lower value",0.556 (active)
same,normalized growth,"locus YDR150W, strain NUM1, stronger effect = lower value",0.917 (inactive)
same,normalized growth,"locus YDR159W, strain sac3, stronger effect = lower value",1.02 (inactive)
same,normalized growth,"locus YDR162C, strain NBP2, stronger effect = lower value",0.455 (active)
same,normalized growth,"locus YDR195W, strain ref2",1.06 (inactive)
same,normalized growth,"locus YDR297W, strain sur2, stronger effect = lower value",0.998 (inactive)
same,normalized growth,"locus YDR318W, strain mcm21, stronger effect = lower value",0.739 (active)
same,normalized growth,"locus YDR334W, strain swr1, stronger effect = lower value",0.987 (inactive)
same,normalized growth,"locus YDR335W, strain msn5, stronger effect = lower value",0.976 (inactive)
same,normalized growth,"locus YDR388W, stronger effect = lower value",0.901 (active)
same,normalized growth,"locus YDR392W, strain spt3, stronger effect = lower value",0.532 (active)
same,normalized growth,"locus YDR502C, strain sam2, stronger effect = lower value",0.818 (active)
same,normalized growth,"locus YEL003W, strain gim4, stronger effect = lower value",0.973 (inactive)
same,normalized growth,"locus YEL037C, strain rad23, stronger effect = lower value",0.992 (inactive)
same,normalized growth,"locus YEL061C, strain CIN8 (second series), stronger effect = lower value",1 (inactive)
same,normalized growth,"locus YEL061C, strain CIN8, stronger effect = lower value",0.86 (active)
same,normalized growth,"locus YER015W, strain faa2, stronger effect = lower value",0.993 (inactive)
same,normalized growth,"locus YER016W, strain bim1, stronger effect = lower value",0.997 (inactive)
same,normalized growth,"locus YER110C, stronger effect = lower value",0.879 (active)
same,normalized growth,"locus YER111C, strain swi4, stronger effect = lower value",0.992 (inactive)
same,normalized growth,"locus YER155C, strain BEM2 (second series), stronger effect = lower value",0.888 (inactive)
same,normalized growth,"locus YER155C, strain BEM2, stronger effect = lower value",0.798 (active)
same,normalized growth,"locus YER167W, strain BCK2, stronger effect = lower value",0.694 (active)
same,normalized growth,"locus YFR010W, strain ubp6, stronger effect = lower value",0.992 (inactive)
same,normalized growth,"locus YGL078C, strain dbp3, stronger effect = lower value",0.937 (inactive)
same,normalized growth,"locus YGL086W, strain mad1, stronger effect = lower value",0.792 (active)
same,normalized growth,"locus YGL167C, strain pmr1, stronger effect = lower value",0.97 (inactive)
same,normalized growth,"locus YGL173C, strain kem1, stronger effect = lower value",0.956 (inactive)
same,normalized growth,"locus YGL227W, strain vid30, stronger effect = lower value",0.999 (inactive)
same,normalized growth,"locus YGL240W, strain doc1, stronger effect = lower value",0.962 (inactive)
same,normalized growth,"locus YGL248W, strain PDE1, stronger effect = lower value",0.879 (active)
same,normalized growth,"locus YGL253W, strain hxk2, stronger effect = lower value",0.963 (inactive)
same,normalized growth,"locus YGR078C, strain PAC10, stronger effect = lower value",0.695 (active)
same,normalized growth,"locus YGR135W, strain pre9, stronger effect = lower value",0.749 (active)
same,normalized growth,"locus YGR229C, strain SMI1, stronger effect = lower value",0.396 (active)
same,normalized growth,"locus YGR252W, strain gcn5, stronger effect = lower value",0.771 (inactive)
same,normalized growth,"locus YHR013C, strain ard1, stronger effect = lower value",0.894 (inactive)
same,normalized growth,"locus YHR027C, strain rpn1, stronger effect = lower value",0.991 (inactive)
same,normalized growth,"locus YHR030C, strain SLT2, stronger effect = lower value",0.722 (active) and 0.968 (inactive)
same,normalized growth,"locus YHR079C, strain IRE1 (second series), stronger effect = lower value",0.861 (active)
same,normalized growth,"locus YHR079C, strain IRE1, stronger effect = lower value",0.966 (inactive)
same,normalized growth,"locus YHR094C, strain hxt1, stronger effect = lower value",0.934 (inactive)
same,normalized growth,"locus YHR129C, strain ARP1, stronger effect = lower value",0.801 (active)
same,normalized growth,"locus YHR142W, strain chs7, stronger effect = lower value",0.962 (inactive)
same,normalized growth,"locus YHR200W, strain rpn10, stronger effect = lower value",0.924 (inactive)
same,normalized growth,"locus YIL066C, strain RNR3, stronger effect = lower value",0.7 (active)
same,normalized growth,"locus YIL073C, strain SPO22, stronger effect = lower value",0.588 (active)
same,normalized growth,"locus YIL125W, strain kgd1, stronger effect = lower value",0.937 (inactive)
same,normalized growth,"locus YIR030C, strain dcg1, stronger effect = lower value",0.912 (active)
same,normalized growth,"locus YJL092W, strain hpr5, stronger effect = lower value",0.987 (inactive)
same,normalized growth,"locus YJL095W, strain BCK1 (second series), stronger effect = lower value",0.976 (inactive)
same,normalized growth,"locus YJL095W, strain BCK1, stronger effect = lower value",0.446 (active) and 0.99 (inactive)
same,normalized growth,"locus YJL115W, strain asf1, stronger effect = lower value",0.991 (inactive)
same,normalized growth,"locus YJL129C, strain trk1, stronger effect = lower value",1 (inactive)
same,normalized growth,"locus YJL134W, strain LCB3, stronger effect = lower value",0.943 (inactive)
same,normalized growth,"locus YJL154C, strain vps35, stronger effect = lower value",0.998 (inactive)
same,normalized growth,"locus YJL164C, strain tpk1, stronger effect = lower value",0.95 (inactive)
same,normalized growth,"locus YJL166W, strain qcr8, stronger effect = lower value",0.961 (inactive)
same,normalized growth,"locus YJL168C, strain set2, stronger effect = lower value",0.914 (active)
same,normalized growth,"locus YJL187C, strain SWE1 (second series), stronger effect = lower value",0.866 (active)
same,normalized growth,"locus YJL187C, strain SWE1, stronger effect = lower value",0.963 (inactive)
same,normalized growth,"locus YJR043C, strain POL32, stronger effect = lower value",0.752 (active)
same,normalized growth,"locus YJR066W, strain TOR1, stronger effect = lower value",0.937 (inactive)
